Laboratory results reported in PubChem BioAssay (EPA / NIEHS).
Some structures have more than one record in an assay (separate samples or runs), and their calls can disagree. Activity calls are given as the source filed them. The calls were made as follows: active = hit-call score of the fitted dose curve at least 0.9, where 1 is the maximum; inactive = score below 0.9.

assay: CCTE_Shafer_MEA_acute_cross_correlation_area: CCTE's Neural Acute Assay for Area of Cross Correlation, Shafer Lab (AID 2284024);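 also: curves fitted for loss of cross-correlation area so actives lower synchrony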
Experimental: CCTE_Shafer_MEA_acute assay is conducted using Axion Biosystems 48 well microelectrode array (MEA) plates and Maestro recording system. Each well of the MEA plate contains a grid of 16 microelectrodes embedded in the culture surface. Electrically active cells, such as neurons, can be cultured over the electrodes, and electrical activity in these cells can be recorded extracellularly. The spontaneous firing of neurons is captured from each electrode on a microsecond timescale providing both temporally and spatially precise data. […] The CCTE_Shafer_MEA_acute assay uses primary cultures of rat cortical neurons. As these cultures mature over time, neural networks develop functional activity and form cohesive networks in which electrical activity can be highly coordinated. Baseline 40-minute recordings are made on days post-plating 13 or 15, followed by a secondary 40-minute recording after chemical exposure.CCTE_Shafer_MEA_acute_cross_correlation_area is a component of the CCTE_Shafer_MEA_acute assay. It measures the area under the well-wide pooled inter-electrode cross-correlation of action potential firing (not normalized to auto-correlations) within a window centered around 0 for the phase lag during a recording in a microelectrode array (MEA) using Axion Biosystems Maestro 768 channel amplifier with the AxIS adaptive spike detector. The recordings before and after chemical treatment are used to calculate a percent change in the cross correlation area in each well.Data from the assay component CCTE_Shafer_MEA_acute_cross_correlation_area was analyzed into 1 assay endpoint. This assay endpoint, CCTE_Shafer_MEA_acute_cross_correlation_area, was analyzed in the negative analysis fitting direction relative to DMSO as the negative control and baseline of activity. Using a type of functional reporter, gain or loss-of-signal activity can be used to understand electrical activity.
Spontaneous activity in the cortical cultures was recorded using an Axion Biosystems Maestro 768 channel amplifier and Axion Integrated Studios (AxIS) v1.8 (or later) software. The amplifier recorded from all channels simultaneously (gain = 1200 x; sampling rate = 12.5 kHz/channel): raw signals were filtered with a Butterworth band-pass filter (300-5000 Hz), which filters out slower local field potentials leaving only fast potentials, i.e., "spikes", arising from extracellular currents associated with action potentials (Pine 2006; Wheeler and Nam 2011). On-line spike detection of filtered signals was conducted with the AxIS adaptive spike detector, using a threshold of 8x the root mean squared (rms) noise on each channel. Any electrodes with rms noise levels greater than 5 uV were grounded (e.g., no data were recorded). Once grounded, an electrode was grounded for the duration of the experiment. All recordings were conducted at 37 C. Wells were deemed usable if on the day of the exposure >/= 10 electrodes were active (defined as >/= 5 spikes/min). On DIV 13 or 15, a minimum of three wells from one cortical culture preparation were treated with each compound (0.03-40 uM). Prior to recording baseline activity, each mwMEA plate was placed in the Maestro at 37 C and allowed to sit for 20 min while firing rates stabilized. Baseline activity (40 min) was recorded before the addition of each compound. An additional 40 min of spontaneous activity was recorded in the presence of each compound. Changes in network parameters relative to baseline were assessed following compound treatment.

Row | SMILES | outcome | AC50
1 | CCc1cnc(C2=NC(C)(C(C)C)C(=O)N2)c(C(=O)O)c1 (centres undefined) | inactive | 
2 | CCOC(=O)CC(SP(=O)(OC)OC)C(=O)OCC (centres undefined) | inactive | 
3 | Cc1ccn2nc(S(=O)(=O)Nc3c(F)cccc3F)nc2n1 | inactive | 
4 | CC(COc1ccc(Oc2ccccc2)cc1)Oc1ccccn1 (centres undefined) | inactive | 
5 | COP(=O)(NC(C)=O)SC (centres undefined) | inactive | 
6 | CSC1=N[C@@](C)(c2ccccc2)C(=O)N1Nc1ccccc1 | inactive | 
7 | CCc1cccc(C)c1N(C(=O)CCl)C(C)COC (centres undefined) | inactive | 
8 | CC[C@H](C)[C@H]1O[C@]2(C=C[C@@H]1C)C[C@@H]1C[C@@H](C/C=C(\C)[C@@H](O[C@H]3C[C@H](OC)[C@@H](O[C@H]4C[C@H](OC)[C@@H](NC)[C@H](C)O4)[C@H](C)O3)[C@@H](C)/C=C/C=C3\CO[C@@H]4[C@H](O)C(C)=C[C@@H](C(=O)O1)[C@]34O)O2 | inactive | 6.26 nM (active)
9 | CC(C)[C@H](C(=O)O[C@H](C#N)c1cccc(Oc2ccccc2)c1)c1ccc(Cl)cc1 | inactive | 
10 | FC(F)C(F)(F)OCC(Cn1cncn1)c1ccc(Cl)cc1Cl (centres undefined) | inactive | 
11 | CON=C(C(=O)OC)c1ccccc1CON=C(C)c1cccc(C(F)(F)F)c1 |  | 162 nM (active)
12 | CC(=NC#N)N(C)Cc1ccc(Cl)nc1 | inactive | 
13 | COc1cc(OC)nc(Sc2cccc(Cl)c2C(=O)O)n1 | inactive | 
14 | O=[N+]([O-])c1cc(C(F)(F)F)c(Cl)c([N+](=O)[O-])c1Nc1ncc(C(F)(F)F)cc1Cl |  | 263 nM (active)
15 | CCCOCC(=Nc1ccc(Cl)cc1C(F)(F)F)n1ccnc1 |  | 440 nM (active)
16 | CC(C)=CC1C(C(=O)OCN2C(=O)C3=C(CCCC3)C2=O)C1(C)C (centres undefined) | inactive | 
17 | CC(C)N(C(=O)SCC(Cl)=C(Cl)Cl)C(C)C | inactive | 

Row | SMILES | outcome | AC50
18 | CCOP(=O)(NC(C)C)Oc1ccc(SC)c(C)c1 (centres undefined) | inactive | 
19 | COP(=O)(OC)C(O)C(Cl)(Cl)Cl (centres undefined) | inactive | 
20 | N#CSCSC#N | inactive | 
21 | C#CCC1=C(C)C(OC(=O)C2C(C=C(C)C)C2(C)C)CC1=O (centres undefined) | inactive | 
22 | CCOP(=S)(Oc1cnc(C(C)(C)C)nc1)OC(C)C (centres undefined) | inactive | 
23 | Nc1c(Cl)cc([N+](=O)[O-])cc1Cl | inactive | 
24 | C[Si](Cn1cncn1)(c1ccc(F)cc1)c1ccc(F)cc1 |  | 1670 nM (active)
25 | CCOP(=S)(OCC)Oc1ccc2c(C)c(Cl)c(=O)oc2c1 | inactive | 
26 | CN1COCN(Cc2cnc(Cl)s2)C1=N[N+](=O)[O-] | inactive | 
27 | C[N+]1(C)CCCCC1 | inactive | 
28 | CCOP(=S)(OCC)SCCSCC | inactive | 
29 | C=C(C)[C@H]1Cc2c(ccc3c2O[C@@H]2COc4cc(OC)c(OC)cc4[C@@H]2C3=O)O1 | inactive | 
30 | CC1=NNC(=O)N(/N=C/c2cccnc2)C1 | inactive | 
31 | O=C(O)c1cc(Oc2ccc(C(F)(F)F)cc2Cl)ccc1[N+](=O)[O-] | inactive | 
32 | CN(C)[C@@H]1C(=O)C(C(N)=O)=C(O)[C@@]2(O)C(=O)C3=C(O)c4c(O)cccc4[C@@](C)(O)[C@H]3[C@H](O)[C@@H]12 | inactive | 
33 | CN(C)NC(=O)CCC(=O)O | inactive | 
